Compound activity: PubChem BioAssay, National Center for Advancing Translational Sciences (NCATS)
This is a sample that favours compounds with a hit; in the whole collection about 19% have one here.
HepG2 tox: kills HepG2 cells in TGF-b inhibitor counter-screen; 410,000 compounds, 0.76% hits; HepG2 CAGA-GFP viability, ATP luminescence, 18 h; Potency, µM (titrated, usually from 46.1 µM), without a hit: at the top dose activity change, negative = cytotoxicity, hits mostly cytotoxic; also: potency is read from the fitted curve at half-maximal effect
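HepG2 CAGA-GFP cells (1000/well, DMEM with 1% FBS) received compound, then TGF-beta at 500 pg/mL final, and were incubated 18 hours at 37 degrees C. Viability was read by CellTiter-Glo luminescence. Media-only wells were set as complete cell-killing and DMSO as no toxicity.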
TGFb SMAD3 inh: blocks TGF-b signaling. HepG2 CAGA-GFP TGF-b/SMAD3 reporter, GFP fluorescence, 18 h; TGF-beta stimulated, 500 pg/mL final. Potency, µM (highest dose often 46.1 µM), without a hit: at the highest dose activity, negative = inhibition, actives largely listed as inhibitors. 410,000 compounds, 1.2% hits; also: potency is read from the fitted curve at half-maximal effect; % is scaled to controls: 0 for no effect and ±100 for the full control effect; nearly all actives have a fitted effect of over 65% in size
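Inhibition of TGF-beta-driven CAGA-GFP reporter expression in HEPG2 cells is measured by cellular GFP fluorescence after 18 h stimulation with 500 pg/mL recombinant TGF-beta in 1% FBS medium at 37 degrees C.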
DT40 TDP1 no CPT: qHTS for Inhibitors of human tyrosyl-DNA phosphodiesterase 1 (TDP1): qHTS in cells in absence of CPT; DT40 Tdp1-/- hTDP1 cells, no CPT, ATP luminescence, 48 h; Potency, µM (series often up to 46.2 µM), without a hit: at the highest dose activity change, negative = growth inhibition, hits mostly inhibitors; 420,000 compounds, 15% hits; also: potency is read from the fitted curve at half-maximal effect; % is scaled to controls: 0 for no effect and ±100 for the full control effect; nearly all actives have a fitted effect of over 55% in size
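Luminescent ATP content (CellTiter-Glo) served as the growth readout. Knockout chicken DT40 cells expressing human TDP1 were exposed to compounds without camptothecin for a minimum 48 hr at 37 °C.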
TDP1 cell CPT: growth inhibition of DT40 Tdp1-/-;hTDP1 cells with camptothecin (screen for TDP1 inhibitors); 420,000 compounds, 12% hits; Potency, µM (top dose mostly 46.2 µM), for inactives: at the highest dose activity change, negative = growth inhibition, most hits filed as inhibitors; chicken DT40 Tdp1-/-;hTDP1 cells + 20 nM CPT, ATP luminescence, 48 h; also: potency is read from the fitted curve at half-maximal effect; % is scaled to controls: 0 for no effect and ±100 for the full control effect; nearly all actives have a fitted effect of over 55% in size
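Cell growth measured by CellTiter-Glo luminescence after a minimum 48 h, 37 C compound exposure with 20 nM CPT in Tdp1-knockout DT40 cells stably expressing hTDP1, seeded 400/well; qHTS titration format.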
IL-1B inflam inh: inflammasome signaling inhibition, IL-1 beta readout; THP-1 LPS/ATP IL-1B secretion, AlphaLISA, 16 h; hits give low values; activity change, % at 57.5 µM; 360,000 compounds, 4.7% hits; AID 743279; in the data active = activity change below about -50%; inconclusive = mostly about -30% to -49%; also: % is scaled to controls: 0 for no effect and ±100 for the full control effect
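Secreted IL-1B measured by AlphaLISA bead assay after 16 h compound exposure of THP-1 cells; compounds (final up to 57.5 uM) added 1 h before LPS (250 ng/mL) and ATP (1.25 mM) stimulation; lower signal means less secretion.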
TDP1 block: TDP1 (human) enzyme inhibition | 350,000 compounds, 0.28% hits | AID 485290 | recombinant TDP1, AlphaScreen DNA substrate cleavage | Q9NUW8 | Potency, µM (series often up to 130 µM), for inactives: top-dose activity change, negative = inhibition, hits mostly inhibitors; also: potency is read from the fitted curve at half-maximal effect; % is scaled to controls: 0 for no effect and ±100 for the full control effect; nearly all actives have a fitted effect of over 40% in size
Target sequence (Q9NUW8 whole entry, looked up): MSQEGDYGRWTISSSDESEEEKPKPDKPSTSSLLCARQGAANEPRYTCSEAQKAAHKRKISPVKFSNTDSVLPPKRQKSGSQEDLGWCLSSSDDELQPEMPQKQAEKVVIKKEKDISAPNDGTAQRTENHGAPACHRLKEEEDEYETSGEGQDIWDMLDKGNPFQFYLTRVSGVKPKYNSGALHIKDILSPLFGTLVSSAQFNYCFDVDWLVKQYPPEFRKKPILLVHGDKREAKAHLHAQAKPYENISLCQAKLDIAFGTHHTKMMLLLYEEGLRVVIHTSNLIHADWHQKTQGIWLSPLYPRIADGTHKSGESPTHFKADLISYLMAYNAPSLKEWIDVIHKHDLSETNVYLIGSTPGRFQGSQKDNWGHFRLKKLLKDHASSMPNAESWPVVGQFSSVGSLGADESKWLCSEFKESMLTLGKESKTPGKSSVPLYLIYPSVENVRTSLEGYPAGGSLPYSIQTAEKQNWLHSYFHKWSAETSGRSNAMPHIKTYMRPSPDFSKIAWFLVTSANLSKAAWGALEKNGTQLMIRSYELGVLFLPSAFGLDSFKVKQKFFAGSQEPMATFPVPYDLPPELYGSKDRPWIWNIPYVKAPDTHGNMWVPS
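Recombinant E. coli-expressed Tdp1 (1 nM) preincubated with compound 15 min at RT, then 5'-biotin/3'-phosphotyrosine-FITC DNA substrate (15 nM) added for 5 min. AlphaScreen beads (10 ug/ml) added, 10 min RT; tyrosine-FITC cleavage read as signal loss.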
* hit, by the source's call; ? = inconclusive; . = no result given; [ ] = remark or other dose. Unless noted, calls follow the shape of the dose curve; as a rule, active = well fitted curve in the direction sought with a large enough effect; inconclusive = small, poorly fitted or top-dose-only effect, or another doubt; inactive = no such curve, though single readings can be large; an effect the other way counts as inactive or inconclusive.

SMILES	HepG2 tox	TGFb SMAD3 inh	DT40 TDP1 no CPT	TDP1 cell CPT	IL-1B inflam inh	TDP1 block
Cc1cc(C(=O)CSc2nc(N)cc(N)n2)c(C)n1CC1CCCO1 (centres undefined)	-13%	2%	?	?	29	1%
COc1ccc(S(=O)(=O)CCC(=O)N2CCN(c3cccc(Cl)c3)CC2)cc1	5%	-21%	10µM*	18µM*	-26	2%
Cc1ccc(NC(=O)CCNS(=O)(=O)c2ccc3c(c2)CCN3C(=O)C2CC2)c(Cl)c1	-26%	-10%	4.1µM*	5.2µM*	.	-1%
COc1ccc(Cl)cc1Nc1ncnc2c1nc1n2CCCC1	-29%	-18%	16µM*	12µM*	.	7%
CC(C)N1CCC(N2CCN(Cc3ccc(-c4ccc(Cl)cc4)o3)CC2CCO)CC1 (centres undefined)	-28%	0%	18µM*	?	-69*	.
O=C(Cc1cnn(-c2ccccc2)c1)c1ccc(O)c(O)c1O	-11%	-8%	?	21µM*	41	-1%
Nc1ccc2nc(SCC(=O)N3CCOCC3)sc2c1	5%	12%	-21%	3%	36	-6%
Cc1cccnc1-c1cccc2c1OC(CNC(=O)Cc1c(C)noc1C)C2 (centres undefined)	.	.	-15%	8%[9.04 µM]	.	.
COC1(OC)C(/C=C/c2ccc(Cl)cc2)C(C#N)(C#N)C1(OC)OC (centres undefined)	-44%	?	8.2µM*	8.2µM*	-102*	5%
COc1ccccc1C(=O)Nc1ccc(S(=O)(=O)Nc2ncccn2)cc1	-5%	-2%	0%	-7%	.	3%[12.3 µM]
O=C1CCC(C(=O)N2CCN(c3cnccn3)CC2)CN1CCc1ccc(Cl)cc1 (centres undefined)	2%	-1%	-6%	2%	-7	9%
Cn1cc(S(=O)(=O)c2cccc(Cl)c2)c(=O)c2cc(F)c(N3CCCCCC3)cc21	3%	0%	-15%	-9%	.	6%
CCOC(=O)N1CCC(N(C(=O)Nc2ccc(CC)cc2)C(C)CC)CC1 (centres undefined)	4%	-23%	23µM*	?	-8	2%
Cc1ccc(S(=O)(=O)Cn2nnnc2C(c2ccc(F)cc2)N2CCCCC2)cc1 (centres undefined)	-25%	-3%	23µM*	?	-1	-2%
NC(=O)/C(=C/c1ccco1)C(N)=S	0%	7%	5%	0%	-12	10µM*
CCOc1ccc(S(=O)(=O)NCCC(=O)Nc2ccncc2)cc1	-4%	0%	-7%	-6%	27	.
CCOC(=O)N1CCC(N(CCCOC)C(=O)Nc2ccc(CC)cc2)CC1	-25%	?	13µM*	18µM*	7	8%
Cc1ccccc1N=Nc1ccc(O)c2ncccc12	-3%	-14%	1.6µM*	2.6µM*	2	9%
COc1ccccc1CN1CCc2c([nH]c3ccccc23)C1	-22%	-2%	?	?	8	.
Cc1cc2c(cc1C)-n1nnnc1C(N1CCCC1)C(=O)N2 (centres undefined)	.	.	-29%	-16%	3	.
COc1ccc(C(NC(=O)C2CCN(CCOc3ccc(Cl)cc3)CC2)c2cccs2)cc1 (centres undefined)	-61%	?	?	?	-71*	.
COc1cccc(NC(=O)Cn2c(=O)n(-c3ccccc3)c(=O)c3sccc32)c1	-14%	-27%	13µM*	?	-4	6%
CCOC(=O)CCCCC1=CC2=CC(=O)C(C)(O)C(=O)C2=CO1 (centres undefined)	.	.	.	.	.	1%[21 µM]
COc1cc(C2C(C(=O)Nc3ccccc3C)=C(C)Nc3ncnn32)ccc1OCC(N)=O (centres undefined)	1%	-1%	-1%	-7%	.	0%
COc1ccc(C)cc1NC(=O)CSc1nnc(-c2cc3cccc(OC)c3o2)n1N	-9%	-10%	16µM*	?	63	-6%
SMILES	HepG2 tox	TGFb SMAD3 inh	DT40 TDP1 no CPT	TDP1 cell CPT	IL-1B inflam inh	TDP1 block
C/C=C/C=C/C(=O)Nc1cccc(C2=NOC3(C2)C[C@H](C(N)=O)N(C(=O)CC(c2ccccc2)c2ccccc2)C3)c1 (some centres undefined)	.	.	.	.	.	4%
COc1ccc(C(=O)Nc2cccc(NC(=O)c3cccs3)c2)cc1	-4%	-15%	?	?	?	.
Cc1ccc2c(C)cc[n+](CCCS(=O)(=O)[O-])c2c1	14%	-2%	-14%	-5%	-14	2%
CCOC(=O)c1c(Oc2ccc(C(=O)OC)cc2)nnc(-c2ccccc2)c1-c1ccccc1	-13%	-2%	23µM*	16µM*	.	2%
CCN1CCN(Cc2nc3c(c(=O)n(C)c(=O)n3C)n2Cc2ccccc2Cl)CC1	.	.	.	.	.	5%
CC(C)C[C@H](NC(=O)c1nc[nH]c1C(=O)N[C@@H](CCCCNC(=O)OC(C)(C)C)C(=O)OC(C)(C)C)C(=O)OCc1ccccc1	-12%	?	?	?	-19	.
Cc1ccc(Sc2cc(C(=O)NCCN(C)C)c3ccccc3n2)cc1	-42%	-9%	?	?	-29	.
CCc1ccc(-c2cc(C)no2)cc1S(=O)(=O)N1CCN(c2ccccc2OC)CC1	-14%	0%	?	?	-1	2%
COCCn1c(=O)c(-c2ccc(F)cc2)nc2cnc(Oc3cccc(Cl)c3)nc21	.	.	-2%	11%	.	.
COc1ccc(-c2ccc(-c3nc4c(c(=O)[nH]c(=O)n4Cc4ccccc4)n3C)o2)c([N+](=O)[O-])c1	0%	-7%	26µM*	?	-1	-3%
COc1ccc(-c2nnc(NC(=O)c3ccc(F)cc3)o2)cc1	-19%	?	?	2.9µM*	45	11%
O=[N+]([O-])c1ccc(NC(=S)NCc2ccncc2)cc1	-6%	0%	?	-20%	12	0%
